Results filed as inconclusive are left out. Activity calls are given as the source filed them. Rule for the calls: active = hit-call score of the fitted dose curve at least 0.9, where 1 is the maximum; inconclusive = response in the unintended direction; inactive = score below 0.9.
Assay: CCTE_Deisenroth_AIME_384WELL_CTox_Active: Cytotoxicity Assessment (CTOX) in CCTE's 384-well Estrogen Receptor Transactivation Assay with AIME metabolic competence (metabolism positive), Deisenroth Lab (AID 2284037);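 note: chemicals first conditioned 2 h by alginate-bound induced rat liver S9 before cells; activity means signal loss indicating cell death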
Method: CCTE_Deisenroth_AIME_384WELL (AIME metabolism assay) is a cell-based, single-readout assay that uses VM7Luc4E2, a human mammary gland/breast cell line, with measurements taken at 24 hour after chemical dosing in a 384-well plate.CCTE_Deisenroth_AIME_384WELL_CTox_Active is one of four assay components measured or calculated from the CCTE_Deisenroth_AIME_384WELL assay. It is designed to make measurements of a protease substrate, a type of viability indicator, as detected with substrate cleavage to a fluorescent probe in living cells.CCTE_Deisenroth_AIME_384WELL_CTox_Active is a component of the CCTE_Deisenroth_AIME_384WELL assay that measures the effect of retroftting the VM7Luc ERTA assay with the Alginate Immobolization of Metabolic Enzymes (AIME) metabolism method. AIME is optimized to impart phase I hepatic metabolism using phenobarbital/beta-naphthoflavone induced hepatic S9 from male Sprague Dawley rats. Parent chemicals are incubated for 2 hours in the AIME assay prior to transfer to the VM7Luc ERTA assay plate. […] This endpoint evaluates cytotoxicity in metabolism positive mode. Using a type of flourescent probe in VM7Luc cells, loss-of-signal activity can be used to understand loss of viability. This assay endpoint, CCTE_Deisenroth_AIME_384WELL_CTox_Active, was analyzed with bidirectional fitting in the ERTA assay.
The AIME procedure consists of a preparative "pre-stamping" step using a barium chloride/poly-L-lysine (PLL) solution followed by "stamping" the lid in alginate-hepatic S9 (metabolism positive) or alginate-water (metabolism negative) to form microspheres. Once stamping is completed, the AIME lids are placed in duplicate microplates (metabolism positive or negative) containing chemical solutions and incubated for two hours to facilitate metabolic reactions. The conditioned medium, containing parent chemical or metabolites, is then transferred to the cell-based VM7Luc Estrogen Receptor Transactivation Assay (ERTA) for 24 hours. A typical experimental design tests a 10-point concentration series (0.002 - 200 uM) for 8 compounds (96-well format) (Deisenroth 2020) or 32 compounds (384-well format) (Hopperstad 2022) in single technical replicate. AIME assay controls include trans-stilbene (bioactivated control) and ethylparaben (bioinactivated control). ERTA assay plate controls include 17-beta estradiol (positive control) and DMSO (solvent control). Experiments typically comprise a minimum of four experimental replicates (n=4).

Row | Compound | outcome | AC50
1 | OCCOCCOCCOCCO | inactive | 
2 | CCCCCOC(=O)CCC | inactive | 
3 | CN(C)CCCN | inactive | 
4 | NCCNCCN | inactive | 
5 | CC(C)=CCCC(C)CC=O (centres undefined) | inactive | 
6 | CCCCCCCCCCCCCC(=O)O | inactive | 
7 | CC1(C)C(=O)N(Br)C(=O)N1Cl | inactive | 
8 | O=C[C@@H](O)[C@H](O)[C@H](O)CO | inactive | 
9 | OC1OC[C@@H](O)[C@H](O)[C@H]1O (some centres undefined) | inactive | 
10 | CC(=O)OCCOC(C)=O | inactive | 
11 | O=C(Cl)c1cccc(C(=O)Cl)c1 | inactive | 
12 | NCCCCCCN | inactive | 
13 | Cc1ccc(O)c(C(C)(C)C)c1 | inactive | 
14 | NCCCN1CCOCC1 | inactive | 
15 | CCCCCCCCCCCCCOS(=O)(=O)O |  | 156 µM (active)
16 | O=C(O)c1ccc([N+](=O)[O-])cc1 | inactive | 
17 | O=C(O)Cc1cccc2ccccc12 | inactive | 
18 | CC1(C)[C@@H]2CC[C@@]1(C)[C@H](O)C2 | inactive | 
19 | CCCC1CCC(=O)O1 (centres undefined) | inactive | 

Reference: PubChem BioAssay (EPA / NIEHS)
